# Screening results deposited in PubChem by Sanford-Burnham Center for Chemical Genomics.
# Only some compounds are listed: those with a hit (about 2.6% of all), similar ones and a draw of the others.
# PHOSPHO1 block = inhibitors of human PHOSPHO1 phosphatase | Q8TCT1 | recombinant PHOSPHO1, absorbance phosphatase assay | inhibition, % at 13.3 µM | 1.1% of 290,000 active | AID 1565; in the data active = inhibition above about 60%
# Target sequence (Q8TCT1 whole entry, looked up): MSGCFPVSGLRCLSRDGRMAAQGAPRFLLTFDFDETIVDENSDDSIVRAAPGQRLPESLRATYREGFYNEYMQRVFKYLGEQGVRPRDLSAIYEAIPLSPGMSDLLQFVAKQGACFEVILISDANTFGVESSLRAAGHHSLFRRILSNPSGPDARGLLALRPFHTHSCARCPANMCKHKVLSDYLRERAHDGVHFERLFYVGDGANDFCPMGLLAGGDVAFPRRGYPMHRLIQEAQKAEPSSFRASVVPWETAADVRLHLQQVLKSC
# eIF4H FP inh = inhibitors of RNA binding by human eIF4H. Q15056. AID 2012. 0.94% of 290,000 active. inhibition, % at 35 µM. eIF4H fluorescence polarization binding assay;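 also: calls also rest on retests at 20 µM and on dose response follow-up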
# MLLE-PAM2 inh = blocks PAM2 peptide binding to the PABP1 MLLE domain; P11940; 0.36% of 360,000 active; AID 588489; GST-MLLE / FITC-PAM2 fluorescence polarization; inhibition, % at 20 µM; in the data active = inhibition above about 35%, passing the limit was not always enough;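 also: plate controls were DMSO wells with GST-MLLE for no effect and wells lacking GST-MLLE protein for full effect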
# APOBEC3A inh = inhibitors of human APOBEC3A DNA deaminase; inhibition, % at 20 µM; 0.41% of 330,000 active; recombinant A3A, FAM/TAMRA ssDNA deamination fluorescence; P31941;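 active = at least 40% inhibition at 20 µM here, with at most 30% in a related deaminase screen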;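 also: plate controls were A3A with DMSO for no effect and wells lacking A3A enzyme for full effect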
# A3G deaminase = APOBEC3G (human) deaminase inhibition; Q9HC16; recombinant A3G, ssDNA deamination FAM/TAMRA fluorescence; inhibition, % at 20 µM; 0.28% of 330,000 active; AID 493012;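 active = inhibition of at least 40% at 20 µM, with no more than 30% in the related APOBEC3A deaminase screen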;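 also: plate controls were DMSO wells with A3G for no effect and wells lacking A3G enzyme for full effect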
# PABP polyA inh = PABP-poly(A) binding inhibition. PABP-poly(A) RNA binding, fluorescence polarization. calls only at 35 µM. 1% of 290,000 active;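 also: calls also rest on retests at 20 µM and on dose response follow-up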
# * hit, by the source's call; i = inactive; ? = inconclusive; . = no result shown; + = active, no number. Unless noted, no rule for the calls is given here.
SMILES,PHOSPHO1 block,eIF4H FP inh,MLLE-PAM2 inh,APOBEC3A inh,A3G deaminase,PABP polyA inh
O=C(O)CN1C(=O)/C(=C/c2ccc(SCc3ccccc3)o2)SC1=S,56,60*,-123,.,.,+
O=C(C[C@@H]1C[C@@H]2c3cc(NC(=O)C4CCC4)ccc3O[C@@H]2[C@@H](CO)O1)NCc1ccc(Cl)cc1,.,.,4,.,.,.
CC(C)CCN1C(=O)c2ccc(C(=O)Nc3ccc(O)cc3C(=O)O)cc2C1=O,39,81*,2,-4,-8,+
O=C(CSc1nnc(NC(=O)c2ccccc2F)s1)NCC1CCCO1 (centres undefined),-59,10,-2,1,3,i
O=C(NC(=S)NNC(=O)c1ccccc1O)c1ccc([N+](=O)[O-])cc1,14,3,41*,-5,-6,i
O=C(CSc1ncccc1-c1nc2ccccc2[nH]1)N1CCN(c2ccccc2F)CC1,88*,1,-23,-2,-5,i
Cc1ccc(/C=C/C(=O)N2CCc3ccccc32)o1,10,68,18,34,18,i
Cc1onc(-c2ccccc2)c1C(=O)N1CCN(C/C=C/c2ccccc2)CC1,3,28*,11,-1,-7,+
COc1ccccc1OCC(=O)Nc1nnc(-c2ccco2)s1,74*,96*,10,.,.,+
CC(C)c1ccc(C2NC(=S)NC3=C2C(=O)CCC3)cc1 (centres undefined),-2,+,-126,2,-7,i
CC1(C)Cc2c(sc3[nH]c(=O)n(CC(=O)NCC4CCCO4)c(=O)c23)CO1 (centres undefined),-9,0,2,0,11,i
C=CCNC(=S)NNC(=O)c1ccc(OCC(C)C)cc1,60*,0,3,-5,-5,i
COCCCNc1nc2c(c(=O)[nH]c(=O)n2C)n1CC(O)COc1ccccc1 (centres undefined),92*,6,3,-2,-1,i
N/N=C1\CCCc2c1[nH]c1ccc([N+](=O)[O-])cc21,88*,1,9,-4,11,i
c1csc(-c2nn3c(C4COc5ccccc5O4)nnc3s2)c1 (centres undefined),69*,-2,22,1,9,i
N#CC1=C2SCN(c3ccc(F)cc3)CN2C(=O)CC1c1cccc(F)c1 (centres undefined),64*,43*,-37,8,35,i
CCCCC(=O)Nc1nnc(S(=O)(=O)N2CCCCCC2)s1,53,.,-7,-3,-6,.
Fc1ccc(-c2nn3c(C4COc5ccccc5O4)nnc3s2)cc1 (centres undefined),79*,-6,25,3,38,i
Cc1cccc(NC(=O)CN2C(=O)S/C(=C\c3ccc(-c4cccc(C(=O)O)c4C)o3)C2=O)c1,53,92*,.,6,4,i
COc1ccc(C(=O)Nc2nnc(CC(=O)N/N=C/c3ccc(O)cc3O)s2)cc1,23,76*,-44,0,-8,i
Cc1ccc(C)c(S(=O)(=O)Nc2cc(SCC(=O)O)c(O)c3ccccc23)c1,71*,-4,29,.,.,i
CC(C)(C)c1cn(-c2ccccc2)c(=S)[nH]1,76*,-9,-29,-2,9,i
c1ccc(-c2nnc(SCc3nc4ccccc4[nH]3)n2Cc2ccco2)cc1,96*,-5,-56,3,2,i
CCOc1ccc(/C=N/n2nnnc2N)cc1O,62*,-8,0,1,8,i
O=C(CN1CCOCC1)NN=C1CCCCCCCCCCC1,-9,+,4,1,-8,+
SMILES,PHOSPHO1 block,eIF4H FP inh,MLLE-PAM2 inh,APOBEC3A inh,A3G deaminase,PABP polyA inh
CCN1CCc2c(sc(NC(=S)NC(=O)c3ccc(Cl)cc3)c2C(N)=O)C1,67*,95,-52,-4,-6,i
CCN(CC(=O)Nc1c(F)cccc1F)C(=O)Cc1ccc2c(c1)CCC2,.,.,41*,-4,-5,.
Cc1cc(=O)n2nc(N3CCC(C(=O)N4CCN(c5ccccc5)CC4)CC3)sc2n1,50,-15,-37,-7,-5,i
Cc1c(CN2CCC(n3nccc3NC(=O)C3CCOC3)CC2)[nH]c2ccccc12 (centres undefined),66*,-8,5,-2,-5,i
CC(Oc1ccccc1)C(=O)Nc1nnc(S(=O)(=O)N(C)c2ccccc2)s1 (centres undefined),41,.,-8,-5,-6,.
COc1ccc(O)c(/C=N/c2sc(C)c(C)c2C#N)c1,-52,37,2,-1,2,+
S=c1[nH]nc(-c2ccncc2)n1/N=C/c1cccc(Cl)c1,-15,-11,-60,-4,53*,i
Cc1cc[n+](-c2nc3ccccc3nc2C(=C=[N-])C#N)cc1,39,70*,-13,-5,-6,+
Cc1noc(C)c1COC(=O)c1ccc(F)c(S(=O)(=O)N2CCOCC2)c1,.,.,9,-1,-5,.
CCCCC(=O)NC(=S)NNC(=O)c1ccc(OC)cc1,46,14,-13,-2,32,i
CC(C)CCNC(=O)CCn1nc(-c2ccc(Cl)cc2)ccc1=O,42,-5,14,2,0,i
CN(Cc1ccccc1)C(=O)COC(=O)/C=C/c1ccco1,-27,82*,5,35,8,+
Cc1ccc(CN2C(=O)C(C)Nc3ncnc(N4CCN(c5ccccn5)CC4)c32)cc1 (centres undefined),.,.,-23,-2,-1,.
Cc1ccc(C(=O)N/C(=C/c2ccco2)C(=O)Nc2cccc(C(=O)O)c2)cc1,14,25,.,-1,-3,i
COc1ccc(CC(=O)N[C@@H]2c3ccccc3CC[C@@H]2OCc2ccccc2)cc1,.,.,0,0,-2,.
Cn1cc(C(=O)N/N=C/C(Br)=C\c2ccccc2)ccc1=O,-22,57*,-6,-3,-2,+
Cc1ccc(C(=O)Nn2c(C)nc3ccccc3c2=O)cc1C,28,-2,3,5,-8,i
COc1ccc(N2C(=O)CC(Sc3ccccc3C(=O)O)C2=O)c([N+](=O)[O-])c1 (centres undefined),34,-5,28,-2,-8,i
Cc1ccccc1N(CC(=O)Nc1ccc(S(=O)(=O)N2CCOCC2)cc1)S(C)(=O)=O,63*,-7,9,-1,-5,i
CCN(Cc1ccc(OC)c(F)c1)C(=O)CCl,34,4,-16,-1,-12,i
O=C(/C=C/c1ccco1)Nc1cc(Cl)ccc1C(=O)O,-5,89*,0,25,3,+
O=C(O)c1cc(N=Nc2c(O)ccc3ccccc23)cc(C(=O)O)c1,25,-7,-40,.,.,i
N=c1c(C(=O)NC2CCCCC2)cc2c(=O)n3ccccc3nc2n1Cc1ccco1,28,48,-10,10,5,i
